# For part of these data: Potency and affinity values are given separately.
# Experiments:
# Parameters in all cases: scale not given: direction of the effect not stated beside the values
# [1] = target: Protein translocase subunit SecA (Escherichia coli (strain K12)) (UniProt P10408); assay: Assay to Identify E. coli SecA ATPase Inhibitors; assay type: functional; settings: 30 µM
# [2] = target: T1, Ubiquitin-activating enzyme e1, putative (Leishmania donovani (strain BPK282A1)) (UniProt E9BSI1); assay: Leishmania donovani Ubiquitin Activating Enzyme (LdE1); assay type: functional; settings: 30 µM
# T1 sequence (whole entry): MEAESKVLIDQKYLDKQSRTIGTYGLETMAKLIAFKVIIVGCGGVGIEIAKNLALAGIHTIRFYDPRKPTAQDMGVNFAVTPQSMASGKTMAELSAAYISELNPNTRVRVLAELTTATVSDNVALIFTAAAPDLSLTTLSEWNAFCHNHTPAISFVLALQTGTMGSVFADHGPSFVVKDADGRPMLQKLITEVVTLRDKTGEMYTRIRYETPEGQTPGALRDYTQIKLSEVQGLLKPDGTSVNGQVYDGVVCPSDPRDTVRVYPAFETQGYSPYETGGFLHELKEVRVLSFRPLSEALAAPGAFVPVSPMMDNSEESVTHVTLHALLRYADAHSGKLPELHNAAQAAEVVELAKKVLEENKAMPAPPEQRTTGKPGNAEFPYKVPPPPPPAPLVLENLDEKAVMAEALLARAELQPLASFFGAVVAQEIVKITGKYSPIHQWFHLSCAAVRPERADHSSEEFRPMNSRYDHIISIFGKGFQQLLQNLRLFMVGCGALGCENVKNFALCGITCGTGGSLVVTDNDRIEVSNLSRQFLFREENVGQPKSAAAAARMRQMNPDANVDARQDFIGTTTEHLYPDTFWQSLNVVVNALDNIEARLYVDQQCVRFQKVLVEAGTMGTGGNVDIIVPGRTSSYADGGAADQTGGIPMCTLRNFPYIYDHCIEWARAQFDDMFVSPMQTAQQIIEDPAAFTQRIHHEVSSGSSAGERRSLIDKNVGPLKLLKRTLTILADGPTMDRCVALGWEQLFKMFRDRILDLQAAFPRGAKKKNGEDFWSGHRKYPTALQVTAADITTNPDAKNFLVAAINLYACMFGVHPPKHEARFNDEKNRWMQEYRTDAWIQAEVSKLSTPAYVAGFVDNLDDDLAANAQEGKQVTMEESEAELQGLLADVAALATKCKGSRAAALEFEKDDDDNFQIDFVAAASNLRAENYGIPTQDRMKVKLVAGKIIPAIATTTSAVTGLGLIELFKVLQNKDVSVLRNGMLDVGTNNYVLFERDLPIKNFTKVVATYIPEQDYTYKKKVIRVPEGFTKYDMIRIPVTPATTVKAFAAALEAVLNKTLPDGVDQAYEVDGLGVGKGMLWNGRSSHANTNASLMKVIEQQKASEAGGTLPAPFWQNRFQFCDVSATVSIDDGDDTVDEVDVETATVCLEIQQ
# [3] = target: AMP-activated protein kinase, AMPK (Homo sapiens) (UniProt P54646+O43741+P54619+Q9UGJ0+Q9Y478+Q13131+Q9UGI9); assay: AMP-dependent Kinase enzyme assay. An in vitro enzyme assay that detects ADP turnover that is directly proportional to AMPK activity. This uses naive AMPK that is activated during the assay with MK-8722; assay type: functional; settings: 30 µM
# [4] = target: Sialic acid-binding Ig-like lectin 9 (Homo sapiens) (UniProt Q9Y336); assay: Hs-Siglec9 ALPHAscreen SOP 20170721; settings: 10 µM
# Trypanosoma cruzi = assay: Trypanosoma cruzi phosphomannomutase and mannose-1-phosphate guanylyltransferase assay; assay type: functional; settings: 10 µM
# [5] = target: T2, Arginase-2, mitochondrial (Homo sapiens) (UniProt P78540); assay: in vitro enzyme assay to detect the production of urea directly proportional to the activity of Arginase II; assay type: functional; settings: 33.3 µM; note: in the data most compounds retested in dose-response had high values
# T2 sequence (whole entry): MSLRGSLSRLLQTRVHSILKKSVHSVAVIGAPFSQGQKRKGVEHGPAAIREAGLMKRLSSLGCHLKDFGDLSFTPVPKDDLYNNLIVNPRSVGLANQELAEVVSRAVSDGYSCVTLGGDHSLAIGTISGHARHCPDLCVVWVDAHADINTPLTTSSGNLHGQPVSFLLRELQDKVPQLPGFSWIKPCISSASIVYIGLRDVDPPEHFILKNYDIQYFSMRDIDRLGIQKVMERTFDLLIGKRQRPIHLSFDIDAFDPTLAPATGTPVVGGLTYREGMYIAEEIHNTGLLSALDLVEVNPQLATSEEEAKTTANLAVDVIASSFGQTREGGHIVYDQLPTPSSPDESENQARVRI
# [6] = target: T3, Proteasome subunit beta (Trypanosoma cruzi) (UniProt O96673); assay: Trypanosoma cruzi proteasome chymotrypsin-like activity (TcProtChymo) assay.; note: in the data most compounds retested in dose-response had high values; assay type: functional; settings: 9.37 µM
# T3 sequence (whole entry): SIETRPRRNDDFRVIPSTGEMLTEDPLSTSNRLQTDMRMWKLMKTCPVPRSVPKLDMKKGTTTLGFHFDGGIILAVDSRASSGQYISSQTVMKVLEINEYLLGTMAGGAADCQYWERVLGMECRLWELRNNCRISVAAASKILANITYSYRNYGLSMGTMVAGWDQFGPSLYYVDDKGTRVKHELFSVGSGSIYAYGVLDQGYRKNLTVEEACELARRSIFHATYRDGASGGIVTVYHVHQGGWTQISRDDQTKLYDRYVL
# Homo sapiens = species: Homo sapiens; assay: To identify inhibition of the IFN signalling (Jak-Stat) pathway via expression of an eGFP reporter gene under the control of an IFN-stimulated response element (ISRE) containing MxA promoter.; assay type: functional; settings: 30 µM
# [7] = target: T4, Tyrosyl-tRNA synthetase, putative (Trypanosoma cruzi (strain CL Brener)) (UniProt Q4DSP6); assay: Trypanosoma cruzi tyrosyl tRNA synthetase (TcYRS) _High Tyrosine SOP; assay type: functional; settings: 30 µM; note: in the data most compounds retested in dose-response had high values
# T4 sequence (whole entry): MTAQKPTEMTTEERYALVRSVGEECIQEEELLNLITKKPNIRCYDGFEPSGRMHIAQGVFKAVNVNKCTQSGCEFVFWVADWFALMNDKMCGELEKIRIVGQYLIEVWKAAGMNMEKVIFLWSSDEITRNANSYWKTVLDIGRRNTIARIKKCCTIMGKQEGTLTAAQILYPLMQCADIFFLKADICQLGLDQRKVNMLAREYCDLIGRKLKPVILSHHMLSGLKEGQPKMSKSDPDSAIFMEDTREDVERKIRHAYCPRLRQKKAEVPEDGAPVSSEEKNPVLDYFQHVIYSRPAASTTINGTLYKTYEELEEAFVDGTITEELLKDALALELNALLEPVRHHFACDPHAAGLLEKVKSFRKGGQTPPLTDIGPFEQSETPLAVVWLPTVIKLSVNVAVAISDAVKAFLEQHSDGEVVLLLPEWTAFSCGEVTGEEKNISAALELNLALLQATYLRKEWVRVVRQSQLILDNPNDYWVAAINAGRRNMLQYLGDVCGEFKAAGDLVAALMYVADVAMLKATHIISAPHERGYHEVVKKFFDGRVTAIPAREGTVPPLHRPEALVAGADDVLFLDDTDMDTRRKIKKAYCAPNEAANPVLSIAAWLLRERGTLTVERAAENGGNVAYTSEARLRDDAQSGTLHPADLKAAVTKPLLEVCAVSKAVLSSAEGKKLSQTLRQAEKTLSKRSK
# [8] = target: T4, Tyrosyl-tRNA synthetase, putative (Trypanosoma cruzi (strain CL Brener)); assay: Trypanosoma cruzi tyrosyl tRNA synthetase (TcYRS) SOP; assay type: functional; settings: 30 µM
# [9] = target: Chromo domain-containing protein 1 (Saccharomyces cerevisiae (strain ATCC 204508 / S288c) (Baker's yeast)) (UniProt P32657); assay: ScCHD-1 Enzyme Inhibition Assay; assay type: functional; settings: 30 µM; note: in the data most compounds retested in dose-response had high values
# Chromo domain-containing protein 1 (Saccharomyces cerevisiae (strain ATCC 204508 / S288c) (Baker's yeast)), sequence (P32657 whole entry, the tested form may be a part): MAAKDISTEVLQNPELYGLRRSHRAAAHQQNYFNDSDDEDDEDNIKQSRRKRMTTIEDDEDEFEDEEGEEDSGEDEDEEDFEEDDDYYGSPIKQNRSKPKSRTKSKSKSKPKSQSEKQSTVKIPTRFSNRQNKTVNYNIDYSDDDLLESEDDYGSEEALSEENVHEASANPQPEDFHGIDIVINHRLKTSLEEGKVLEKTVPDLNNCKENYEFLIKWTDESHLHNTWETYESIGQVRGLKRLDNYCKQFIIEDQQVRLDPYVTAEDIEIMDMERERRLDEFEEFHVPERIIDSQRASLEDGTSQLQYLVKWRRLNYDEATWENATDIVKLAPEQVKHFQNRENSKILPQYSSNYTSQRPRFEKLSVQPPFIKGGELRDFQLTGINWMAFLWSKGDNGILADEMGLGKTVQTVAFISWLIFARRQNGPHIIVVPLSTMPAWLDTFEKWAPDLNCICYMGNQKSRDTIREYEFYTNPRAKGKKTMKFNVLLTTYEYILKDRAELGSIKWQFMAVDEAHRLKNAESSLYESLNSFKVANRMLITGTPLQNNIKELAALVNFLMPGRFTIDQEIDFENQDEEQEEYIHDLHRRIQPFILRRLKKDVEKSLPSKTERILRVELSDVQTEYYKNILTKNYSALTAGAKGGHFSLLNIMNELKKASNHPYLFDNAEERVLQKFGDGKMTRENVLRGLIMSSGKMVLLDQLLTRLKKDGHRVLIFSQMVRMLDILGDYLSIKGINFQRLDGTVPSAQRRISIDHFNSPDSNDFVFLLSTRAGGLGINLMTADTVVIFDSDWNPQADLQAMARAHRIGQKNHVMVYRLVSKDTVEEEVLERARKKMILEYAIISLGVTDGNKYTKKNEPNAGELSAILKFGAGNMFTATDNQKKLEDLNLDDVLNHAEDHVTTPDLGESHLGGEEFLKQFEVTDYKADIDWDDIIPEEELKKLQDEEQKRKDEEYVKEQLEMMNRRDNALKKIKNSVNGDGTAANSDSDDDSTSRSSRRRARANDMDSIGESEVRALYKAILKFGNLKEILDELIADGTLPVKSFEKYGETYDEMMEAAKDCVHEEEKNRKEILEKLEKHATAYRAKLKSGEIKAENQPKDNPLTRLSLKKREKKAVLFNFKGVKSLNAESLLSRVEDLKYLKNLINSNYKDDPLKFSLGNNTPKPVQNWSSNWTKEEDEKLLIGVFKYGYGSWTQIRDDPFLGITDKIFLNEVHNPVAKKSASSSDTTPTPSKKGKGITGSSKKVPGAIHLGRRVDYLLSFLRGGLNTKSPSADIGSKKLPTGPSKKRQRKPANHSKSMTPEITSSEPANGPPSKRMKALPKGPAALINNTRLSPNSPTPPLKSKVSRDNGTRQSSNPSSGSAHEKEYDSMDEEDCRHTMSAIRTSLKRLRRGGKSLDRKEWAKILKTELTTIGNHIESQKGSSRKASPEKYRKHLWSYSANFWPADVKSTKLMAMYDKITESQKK
# Protein translocase subunit SecA (Escherichia coli (strain K12)), sequence (P10408 whole entry): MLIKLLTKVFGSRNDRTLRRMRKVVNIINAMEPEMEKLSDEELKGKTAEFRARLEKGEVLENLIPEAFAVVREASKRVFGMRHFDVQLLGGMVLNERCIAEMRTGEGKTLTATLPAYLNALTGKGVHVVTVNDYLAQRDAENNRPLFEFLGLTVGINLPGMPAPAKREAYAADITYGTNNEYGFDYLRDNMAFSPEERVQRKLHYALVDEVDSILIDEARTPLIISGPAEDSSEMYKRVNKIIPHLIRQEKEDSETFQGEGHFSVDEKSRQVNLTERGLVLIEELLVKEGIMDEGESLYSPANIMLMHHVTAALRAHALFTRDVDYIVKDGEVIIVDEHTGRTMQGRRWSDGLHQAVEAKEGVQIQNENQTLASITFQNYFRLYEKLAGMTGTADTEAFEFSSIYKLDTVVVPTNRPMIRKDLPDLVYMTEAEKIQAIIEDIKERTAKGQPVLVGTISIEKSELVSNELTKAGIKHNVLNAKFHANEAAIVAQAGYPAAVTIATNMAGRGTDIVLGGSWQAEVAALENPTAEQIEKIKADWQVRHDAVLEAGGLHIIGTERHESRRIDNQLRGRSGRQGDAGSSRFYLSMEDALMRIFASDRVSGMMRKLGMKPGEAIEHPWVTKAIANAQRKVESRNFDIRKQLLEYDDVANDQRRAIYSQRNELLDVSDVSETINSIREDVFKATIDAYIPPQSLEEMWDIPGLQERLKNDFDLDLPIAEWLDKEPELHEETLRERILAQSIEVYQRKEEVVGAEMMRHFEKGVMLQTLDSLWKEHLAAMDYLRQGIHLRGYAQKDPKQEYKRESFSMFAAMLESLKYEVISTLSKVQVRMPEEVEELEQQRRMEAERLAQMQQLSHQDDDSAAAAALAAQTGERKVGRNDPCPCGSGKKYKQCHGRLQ
# Sialic acid-binding Ig-like lectin 9 (Homo sapiens), sequence (Q9Y336 whole entry): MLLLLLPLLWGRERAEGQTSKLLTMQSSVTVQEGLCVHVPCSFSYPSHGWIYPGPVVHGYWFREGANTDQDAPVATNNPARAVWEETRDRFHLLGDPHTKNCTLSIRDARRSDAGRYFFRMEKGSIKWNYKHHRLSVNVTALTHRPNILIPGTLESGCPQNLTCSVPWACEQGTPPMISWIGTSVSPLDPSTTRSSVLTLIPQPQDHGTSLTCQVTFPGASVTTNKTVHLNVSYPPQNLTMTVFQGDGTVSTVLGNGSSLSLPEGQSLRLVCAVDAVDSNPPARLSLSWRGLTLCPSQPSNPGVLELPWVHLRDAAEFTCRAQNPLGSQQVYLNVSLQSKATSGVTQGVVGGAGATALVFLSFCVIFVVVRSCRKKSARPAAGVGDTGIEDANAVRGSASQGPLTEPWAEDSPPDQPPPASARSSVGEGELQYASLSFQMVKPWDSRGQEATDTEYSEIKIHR
Structure (SMILES),Percent Effect [1] [%],Percent Effect [2] [%],Percent Effect [3] [%],Percent Effect [4] [%],Percent Effect (Trypanosoma cruzi) [%],Percent Effect [5] [%],Percent Effect [6] [%],Percent Effect (Homo sapiens) [%],Percent Effect [7] [%],Percent Effect [8] [%],Percent Effect [9] [%]
Cc1nonc1CN(C)CC1(O)CCCN(CCC2CCCCC2)C1=O (stereo unspecified),2.32,8,-14.2,-0.787,1.66,12.5,16.4,35.9,10.4,18.5,-1.61
COc1ccccc1C(O)CNC(=O)Nc1ncccc1C (stereo unspecified),-3.85,12.7,3.4,-8.4,6.52,0,8.27,16.1,5.42,16.5,-4.09
COCCN1CCN(C(=O)c2cc(C(C)C)on2)[C@H]2CS(=O)(=O)C[C@H]21,-4.23,1.39,-4.33,-3.43,-3.6,-0.442,17.2,-5.77,2.1,0,-2.65
N#Cc1ccnc(N2CCN(C(=O)NC3CCS(=O)(=O)C3)CC2)c1 (stereo unspecified),-2.8,16.2,-36.1,7.69,-0.464,-0.185,9.87,14.6,7.92,23.2,-5.46
Cc1cc(N2CCCN(C(=O)Cc3csc(C)n3)CC2)ccn1,0.872,5.41,0.202,-1.96,-2.7,4.76,20.2,9.24,2.65,9.76,-3.36
Cc1nn(C)c(C)c1C1CCCN1C(=O)c1cc[nH]n1 (stereo unspecified),-3.64,3.8,5.29,4,-4.41,-1.07,5.49,10.6,-1.04,7.59,7.31
O=C(Cn1cccn1)NCC1(c2ccccc2)CC1,-4.9,2.6,0.192,-7.24,-2.25,2.74,-1.86,23.2,-0.952,-2.35,-6.03
Cc1ccccc1C(=O)Nc1cnn(CC(=O)NC2CCCC2)c1,-4.39,0,-22.8,4.85,1.98,1.6,20.5,6.03,7.29,11.1,-0.609
CS(=O)(=O)NCCCN1CCCCC1c1cc2ccccc2[nH]1 (stereo unspecified),-6.23,15.2,-13,11.7,8.03,-7.22,5.65,-8.5,1.48,16.5,-7.23
COc1ccc(-n2cnnc2SCCC#N)cn1,-2.65,8,0.911,11.1,4.38,18.2,11.3,-11.2,6.01,21,-6.98
N#Cc1c(F)cccc1N1CCC(NS(=O)(=O)c2cccs2)CC1,0.0864,-11,24.6,-2.85,-9.6,-0.455,14,34.2,-15.1,-20,-4.33
COCCNC(=O)C1(c2ccccc2C)CCOCC1,-6.97,2.7,-2.99,-1.02,-5,4.81,0.18,13.2,0.493,-6.17,-1.03
CCn1ccnc1CN1CCN(C(C)C(=O)N2CCC(C)CC2)CC1 (stereo unspecified),-2.02,2.7,-8.85,9.21,2.88,-3.14,15.4,11,3.96,11,-4.46
CC(C)c1noc(CCCC(=O)N2CCN(Cc3ccncc3)CC2)n1,-2.42,22.8,-9.61,-9.55,3.87,-6.84,12.2,11.6,5.42,21.5,-6.65
Cn1cc(C2CC(=O)NC23CCN(c2ncc(F)cn2)CC3)cn1 (stereo unspecified),0.954,16,3.9,5.28,-4.25,-16.3,3.08,16.6,1.04,17.5,-4.13
Cc1noc([C@@H]2C[C@H]3OCC[C@H]3N(S(C)(=O)=O)C2)n1,-1.89,11,-9.13,8.3,4.37,-1.6,9.5,1.34,6.25,8.64,-4.65
Cc1ncsc1C(=O)NCCSCCCO,1.26,16.2,-5.95,-2.14,1.02,-1.29,15.4,-0.639,4.95,15.8,-4.16
COc1ccc(S(=O)(=O)NCc2cccnc2N(C)C)cc1F,-1.87,20.2,-8.9,-2.51,2.74,6.08,4.18,21.9,8.37,24.1,-5.49
CN(Cc1cccc(O)c1)CC1CCCN(CCc2ccc(Cl)cc2)C1 (stereo unspecified),-6.32,-13.5,1.05,9.76,2.64,4.22,-2.32,27.2,4.3,11.1,-0.68
CC(C)(C)N1CC(C(=O)N2CCN(CCn3cccc3)CC2)CC1=O (stereo unspecified),-6.81,10.7,-6.2,27.1,4.97,22.4,12,5.12,4.92,8.64,-4.28
Cn1cc(C2CCCN2C(=O)Cc2n[nH]c3ccccc23)cn1 (stereo unspecified),-3.26,22.8,4.87,-9.88,6.33,0.76,13,7.84,6.4,21.5,-11.7

# Source: ChEMBL document CHEMBL3988442, “University of Dundee, Small-Polar-MMV Screening Library” (2021)
